IL1B secr inh: inhibitors of inflammasome signaling (IL-1 beta secretion); hit rate 4.7% among 360,000; THP-1 LPS/ATP IL-1B secretion, AlphaLISA, 16 h; hits give low values; activity change, % at 57.5 µM; AID 743279; in the data active = activity change below about -50%; inconclusive = mostly about -30% to -49%; also: % is scaled to controls: 0 for no effect and ±100 for the full control effect
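Secreted IL-1B measured by AlphaLISA bead assay after 16 h compound exposure of THP-1 cells; compounds (final up to 57.5 uM) added 1 h before LPS (250 ng/mL) and ATP (1.25 mM) stimulation; lower signal means less secretion.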
DT40 TDP1 no CPT: qHTS for Inhibitors of human tyrosyl-DNA phosphodiesterase 1 (TDP1): qHTS in cells in absence of CPT; DT40 Tdp1-/- hTDP1 cells, no CPT, ATP luminescence, 48 h; Potency, µM (series often up to 46.2 µM), for the others: at the top dose activity change, negative = growth inhibition, actives largely listed as inhibitors; hit rate 15% among 420,000; AID 686978, 2013; also: potency is read from the fitted curve at half-maximal effect; % is scaled to controls: 0 for no effect and ±100 for the full control effect; nearly all actives have a fitted effect of over 55% in size
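No-CPT arm: Tdp1-/-;hTDP1 DT40 cells (400/well) plus compounds, incubated ≥48 hr at 37 °C. Readout CellTiter-Glo luminescence.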
ClpP mod: qHTS Assay for Activators of ClpP; ATP-dependent Clp protease proteolytic subunit (Bacillus subtilis (strain 168)), P80244; purified B. subtilis ClpP, FRET peptide cleavage, 20 min; Potency, µM (doses to about 57.5 µM), for inactives: top-dose activity change, negative = active; hit rate 1.9% among 340,000; AID 651965, 2013; active = well fitted falling curve with a large enough effect; inconclusive = small, poorly fitted or top-dose-only effect; inactive = no such curve, though single readings can be large or run the other way; also: potency is read from the fitted curve at half-maximal effect; the source files actives as falling curves though it sought activators and does not explain the sign; nearly all actives have a fitted effect of over 65% in size
Target sequence (P80244 whole entry, looked up): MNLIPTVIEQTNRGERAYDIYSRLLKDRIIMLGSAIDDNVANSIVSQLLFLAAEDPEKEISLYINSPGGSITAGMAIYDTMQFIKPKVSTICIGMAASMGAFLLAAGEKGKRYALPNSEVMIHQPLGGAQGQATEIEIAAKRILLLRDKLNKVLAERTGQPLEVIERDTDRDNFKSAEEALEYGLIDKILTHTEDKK
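Purified B. subtilis ClpP, 10 microg/mL final in Tris/HCl pH8 with KCl, BSA, glycerol and Tween-20, cleaved an Abz/nitrotyrosine-quenched decapeptide. Fluorescence (ex 320, em 430) was read at 0 and 20 min at room temperature. Delta was normalized to 5.8 microM ADEP and DMSO/no-enzyme controls.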
DT40 TDP1 CPT: DT40-hTDP1 cell growth loss with CPT. Potency, µM (top dose mostly 46.2 µM), for the others: at the top dose activity change, negative = growth inhibition, most hits filed as inhibitors. chicken DT40 Tdp1-/-;hTDP1 cells + 20 nM CPT, ATP luminescence, 48 h. hit rate 12% among 420,000. AID 686979; also: potency is read from the fitted curve at half-maximal effect; % is scaled to controls: 0 for no effect and ±100 for the full control effect; nearly all actives have a fitted effect of over 55% in size
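Chicken DT40 Tdp1-/- cells stably complemented with human TDP1 were seeded at 400 cells/well in medium containing 20 nM camptothecin, exposed to pin-transferred compounds, and grown at 37 °C for at least 48 hr. Viability was read as ATP luminescence.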
DRD3 agonist: D3 dopamine receptor (human) agonism. hit rate 0.58% among 410,000. max activation, %. P35462. D3R DiscoveRx beta-arrestin cells, luminescence, 90 min; in the data active = max activation above about 30%; also: 0% is about no effect
Target sequence (P35462 whole entry, looked up): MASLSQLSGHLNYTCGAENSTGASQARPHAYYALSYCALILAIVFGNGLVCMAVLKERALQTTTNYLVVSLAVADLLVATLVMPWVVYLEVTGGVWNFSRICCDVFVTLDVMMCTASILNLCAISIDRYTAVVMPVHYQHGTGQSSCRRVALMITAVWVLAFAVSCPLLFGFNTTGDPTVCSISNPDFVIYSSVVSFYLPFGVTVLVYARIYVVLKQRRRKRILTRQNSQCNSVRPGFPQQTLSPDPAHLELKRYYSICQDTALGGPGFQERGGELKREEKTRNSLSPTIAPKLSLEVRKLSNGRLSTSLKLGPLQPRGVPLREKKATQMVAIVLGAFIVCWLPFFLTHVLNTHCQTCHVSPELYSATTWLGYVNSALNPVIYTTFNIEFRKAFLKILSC
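Agonist mode: compounds and dopamine controls were applied to plated cells for 90 min at 37 degrees C after an overnight attachment at 1500 cells/well. Luminescent read-out followed 30 - 60 minutes at room temperature with DiscoveRx detection reagent.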
D3 antag: D3 dopamine receptor (human) antagonism; P35462; D3R cells, DiscoveRx beta-arrestin luminescence, antagonist mode; hits give low values; max response, negative = inhibition, %; hit rate 2.5% among 360,000; AID 652054; in the data active = max response below about -50%; inconclusive = no clear call, values can overlap the other calls; also: % is scaled to controls: 0 for no effect and ±100 for the full control effect
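Cells plated overnight at 1500 cells/well, then exposed to library compounds with dopamine controls for 90 minutes at 37 degrees C. DiscoveRx reagent added for 30–60 minutes at room temperature; luminescence read, quantitative HTS format.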
* = called active by the depositor; ? = inconclusive; nt = not tested or not shown. A selection: hits, their analogues and other compounds. The true share with any hit is near 21%. Unless noted, calls follow the shape of the dose curve; as a rule, active = well fitted inhibition curve with a large enough effect; inconclusive = small, poorly fitted or top-dose-only effect; inactive = flat fitted curve, though single readings scatter.

SMILES	IL1B secr inh	DT40 TDP1 no CPT	ClpP mod	DT40 TDP1 CPT	DRD3 agonist	D3 antag
O=C(c1cnc(N2CCCCC2)c2ccccc12)N1CCN(c2ccccc2F)CC1	nt	?	-24%	16µM*	5	nt
Nc1nc2n(n1)C(c1ccc(Cl)cc1)CC(c1ccc(F)cc1)N2 (stereo unspecified)	?	?	-3%	?	-7	-13
Fc1ccc(-c2nc3c(Cl)cc(C(F)(F)F)cn3c2Cc2cccc(F)c2)cc1	10	?	?	-22%	-6	0
O=C(C1CCCN(S(=O)(=O)c2ccccc2)C1)N1CCCCCC1 (stereo unspecified)	0	16µM*	-2%	-27%	10	12
CC1(C)S[C@@H]2C(C(=O)OCc3ccccc3)NC(=O)N2C1C(=O)OCc1ccccc1 (stereo partly specified)	16	-17%	2%	-16%	6	-23
CCCCC1CC(C)(C(=O)CSc2nc3ccccc3s2)OC1=O (stereo unspecified)	14	0.65µM*	-15%	-3%	5	59
CN(C)C(=O)Nc1ccccc1CC[N+](=O)[O-]	-65*	-13%	nt	15%	-7	-9
COC(=O)c1ccc(C)c(N(CCO)CCO)c1	0	-1%	-1%	2%	36*	-6
Cc1cc(NC(=O)COC(=O)c2oc3c(ccc4ccccc43)c2C)no1	13	16µM*	?	?	12	6
CC(C)CCNC(=O)c1ccc(Cn2c(=O)c3cccn3c3cccnc32)cc1	nt	0.52µM*	4%	?	7	nt
Cc1cc(Cl)c(S(=O)(=O)N2CCN(c3ccc(F)cc3)CC2)cc1OCC(=O)NC1CCCCC1	-75*	8.2µM*	-2%	12µM*	3	1
Cc1cc(=O)oc2c(C)c(OCC(=O)N3CCC(C(=O)O)CC3)ccc12	3	-2%	4%	18%	20	7
CCOC(=O)c1ccc(-n2c(CN3CCC(O)CC3)nc3ccc([N+](=O)[O-])cc3c2=O)cc1	0	?	-1%	21µM*	-10	18
COc1ccc(S(=O)(=O)N2CCCCC2)cc1NC(=O)Cc1ccc(Br)cc1	0	-18%	3%	?	-14	-15
CC(C)c1cc(C(N)=O)c(NC(=O)C2CCC2)s1	10	-14%	0%	-14%	37*	-9
O=C(Nc1nc2ccccc2[nH]1)c1ccc(Cl)c(S(=O)(=O)N2CCCC2)c1	-59*	16µM*	-10%	18µM*	-2	?
Cc1ccc(C(=O)NC(=S)Nc2ccc(-c3ccc(CO)o3)cc2)cc1	0	10µM*	nt	?	61*	82
O=C(Nc1ccccc1)c1cc(C2CCCCN2C(=O)c2cccs2)on1 (stereo unspecified)	-10	18µM*	-3%	?	-8	?
Cc1nc(NC(=O)c2ccccc2)sc1-c1cc(C(=O)N2CCOCC2)nn1Cc1ccccc1	-3	-18%	106%	21µM*	-7	-15
Cc1ccc(-c2nc(CN(C)C3CCOC3)c(C)o2)s1 (stereo unspecified)	27	8%	-16%	2%	-8	2
O=C1NC[C@H](Cc2ccccc2)N(CC2CCN(CCc3ccc(-c4ccccc4)cc3)CC2)C1=O	-59*	16µM*	0%	21µM*	-46	-78*
CCOC(=O)N1CCN(CC(=O)N2c3ccccc3Sc3ccccc32)CC1	2	?	0%	?	2	-11
Cc1ccc(C)c(S(=O)(=O)N2CCCCC2CCNC(=O)C(=O)NC2CCCC2)c1 (stereo unspecified)	7	16µM*	2%	?	-32	-14
Cc1ccnc(NC(c2ccccc2F)c2ccc3cccnc3c2O)c1 (stereo unspecified)	nt	nt	-4%	nt	3	nt
Brc1cccc[n+]1C/C=C/C[n+]1ccccc1Br	nt	-18%	-5%	0%	nt	nt
SMILES	IL1B secr inh	DT40 TDP1 no CPT	ClpP mod	DT40 TDP1 CPT	DRD3 agonist	D3 antag
COc1ccc(OC)c(-c2nn(-c3ccccc3)cc2C(=O)NCC(c2ccco2)N2CCCC2)c1 (stereo unspecified)	-20	21µM*	-13%	?	-4	12
Cc1cc(C)nc(/N=C(\N)Nc2ccc(-c3ccccc3)cc2)n1	nt	9.2µM*	-1%	7.3µM*	10	3
COc1cccc(-c2cc(C(=O)Nc3cccnc3)c3ccccc3n2)c1	-7	?	-6%	?	-2	7
CC(C)Oc1ccc(C(CC(=O)O)c2ccc(F)cc2)cc1 (stereo unspecified)	19	-2%	nt	23%	-7	-11
O=C(O)c1cc(S(=O)(=O)NC(CO)C(O)c2ccc([N+](=O)[O-])cc2)ccc1Br (stereo unspecified)	31	1%	0%	4%	4	5
O=S(=O)(c1ccccc1Cl)N1CCN(c2nc(-c3ccccc3)nc3ccccc23)CC1	nt	?	1%	-26%	nt	nt
COc1ccc(CCN(C)C(=S)Nc2cccc(C)c2)cc1OC	-6	-26%	nt	-7%	-7	-7
Cc1ccc(Nc2c(-c3ccc(C)o3)nc3cccc(C)n23)cc1	nt	11µM*	4%	11µM*	-15	nt
CCC1CCCCN1CCCNC(=O)C1CCCN(c2nn3c(=O)cc(C)nc3s2)C1 (stereo unspecified)	6	13%	-10%	-25%	-1	-2
Fc1ccc(-c2nc3ccccc3c3nc4ccccc4n23)cc1	2	?	14%	?	0	7
COc1cccc(NC(=O)CSc2nc3n[nH]c(C)c3c(=N)n2-c2cccc(OC)c2)c1	-51*	21µM*	-2%	23µM*	8	60
CC(=O)Nc1ccc(S(=O)(=O)N2CCCC(C(=O)N3CCN(c4ccccc4)CC3)C2)cc1 (stereo unspecified)	0	21µM*	1%	23µM*	4	3
CC1CN(C(=O)N2CCC(C(=O)NC3CCCCCC3)CC2)c2cc(Cl)ccc2O1 (stereo unspecified)	nt	18µM*	1%	15µM*	0	nt
COc1ccc(-n2ncc3c(N4CCN(c5cc(C)ccc5C)CC4)ncnc32)cc1	2	?	-17%	0%	2	3

High-throughput results deposited in PubChem by National Center for Advancing Translational Sciences (NCATS).
